Measurements: PubChem BioAssay (NCI)
About 83,000 compounds went through this panel and 20% of them were active in at least one assay; those are over-represented in the sample as a whole.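 Step 1: grow cells in 96-well plates. Step 2: add test compound at a single concentration. Step 3: incubate 48 h. Step 4: record percent growth.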 The source made the active and inactive calls.

Test system: NCI-H23 lung
Experiment: NCI-60 one-dose screen, 48 h (100 = growth as untreated, 0 = no growth, -100 = all killed)
Details: 10 µM unless noted
Method: Growth inhibition of the NCI-H23 human Non-Small Cell Lung tumor cell line is measured as a screen for anti-cancer activity. Cells are grown in 96 well plates and exposed to the test compound for 48 hours. Compounds are tested at a single concentration, which is 10^-5 M for most compounds. The reported endpoint is percent growth (GI% or GIPRCNT), where numbers from 0 - 100% represent growth inhibition, and numbers from -100% - 0 represent cell death. For example, a value of 40 represents 60% growth inhibition. A value of 0 means no net growth occurred over the course of the experiment. A value of -40 indicates 40% of cells at the beginning of the experiment died by the end of the experiment. A value of -100 means all cells are dead at the end of the experiment.
NCI-60 Human Tumor Cell Lines Screen was performed using the standard one-dose NCI protocol, which is described in more detail at https://dtp.cancer.gov/discovery_development/nci-60/default.htm.
Compounds with GIPRCNT values below 10 were considered active. Activity score was based on GIPRCNT using the following formula: […]
Score is 0 for GIPRCNT values of 100 or above, 50 for GIPRCNT values of 0, and 100 for GIPRCNT values of -100.

Compound | growth
OC1CSSC1Cn1cnc2c(Nc3ccc(OCc4cccc(F)c4)c(Cl)c3)ncnc21 (stereo not given) | -69.4% (active)
O=c1oc2c(cnc3ccccc32)cc1-c1cccc(Cl)c1 | 101% (inactive)
CN(C)Cc1ccc(NC(=O)c2cncc(C#Cc3cnc(N)c4ncccc34)c2)cc1C(F)(F)F | 42.1% (inactive)
CN(C)c1ccc([C@@H](C(=O)Nc2cccc([N+](=O)[O-])c2)N(C(=O)c2cc3ccccc3[nH]2)c2cccc([N+](=O)[O-])c2)cc1 | 97.5% (inactive)
O=C(CSc1nnnn1-c1ccccc1)Nc1ccc(Oc2ccccc2)cc1 | 101% (inactive)
COc1cc(/C=C/C(=O)c2cccc(-n3cc(-c4ccc(Cl)cc4)[nH]c3=O)c2)ccc1O | 97.5% (inactive)
O=C(NC1CCC(Br)CC1)C1CCCC(S(=O)(=O)NC2CCCCC2)C1 (stereo not given) | -3.95% [25 µM] (active)
C=C(C)[C@@H]1CC[C@]2(C(=O)N3CCN(C)CC3)CC[C@]3(C)[C@H](CC[C@@H]4[C@@](C)(CCC(=O)O)[C@H](C(=C)C)CC[C@]43C)[C@@H]12 | 95.4% (inactive)
CC1=Nc2cnc(Nc3ccc(N4CCCCC4)cc3)nc2Nc2ccccc21 | 67.1% (inactive)
COC(=O)c1c(C)nc(C)c2c1C(=O)C=C(NCc1ccccc1)C2=O | 72% (inactive)
CCOC(=O)c1c(C)nc2c(c1N)C(=O)C(=O)N2Cc1ccc(OC)cc1 | 59.6% (inactive)
c1ccc2cc(Cn3cc(CSc4nc5ccccc5s4)nn3)ccc2c1 | 93.2% (inactive)
CCN(CC)CCOc1ccc(/C(=C(\C)Cc2ccc(OC)cc2)c2ccc(OC(=O)NCc3ccccc3)cc2)cc1 | 88.4% (inactive)
Clc1ccc(-c2nc(C(Cl)Cl)nc3cc(-c4ccccc4)nn23)cc1 | -3.66% (active)
Cc1nc2ccccc2c(/C=C/c2ccc(F)cc2)c1C(=O)/C=C/c1ccccc1 | 20.7% (inactive)
COc1ccc(/C=N/Nc2c3ccccc3nc3ccccc23)cc1 | 88.3% (inactive)
COc1cc(/C=C/c2cn[nH]c2-c2ccc(C)cc2)cc(OC)c1OC | 56.2% (inactive)
COc1cc2c(c(OC)c1OC)CCC(c1cccc(C(=O)Nc3ccc(Br)cc3)c1)O2 (stereo not given) | 75.8% (inactive)
O=c1oc2ccccc2cc1-c1nn(-c2ccccc2)cc1-c1nn[nH]n1 | 101% (inactive)
C=C1C(=O)O[C@H]2[C@H]1CC/C(CNC(=O)Cc1c[nH]c3ccccc13)=C\CC[C@@]1(C)O[C@@H]21 | 30% (inactive)

Compound | growth
O=C(c1c[nH]c2ccccc12)c1n[nH]c(=S)n1-c1ccc([N+](=O)[O-])cc1 | 91.8% (inactive)
Nc1[nH]nc2nc(-c3ccccc3)n3c4ccccc4nc3c12 | 99.9% (inactive)
COc1ccc2c(c1)CC[C@@H]1[C@@H]2CC[C@]2(C)c3c(cc(C#N)c4c3sc3ccccc34)C[C@@H]12 | 99.4% (inactive)
CN(C)Cc1cc(C(C)(C)C)cc(Br)c1O | 107% (inactive)
C=CN(C(=O)N1CCN(c2cc3c(cc2F)c(=O)c(C(=O)O)cn3C2CC2)CC1)c1nc(-c2ccc(Cl)cc2)cs1 | 67.8% (inactive)
C#CCOc1cccc(Nc2ncnc3cc(NC(=O)CCl)ccc23)c1 | -65% (active)
Cc1ccc(-c2nc(SCC(=O)N3CCN(c4cc5c(cc4F)c(=O)c(C(=O)O)cn5C4CC4)CC3)nc(Cl)c2C#N)cc1 | 100% (inactive)
COc1ccc(C/C(C)=C(\c2ccc(Cl)cc2)c2ccc(OCCN3CCCC3)cc2)cc1 | 85% (inactive)
O=c1oc2c(cc1-c1ccccc1)c(=O)[nH]c1ccccc12 | 95.8% (inactive)
COc1cc(/C=C/C(=O)N2CCN(C(=O)c3cc(OC)c(OC)c(OC)c3)CC2)ccc1OCCCOc1cc2c(cc1OC)C(=O)N1CCC[C@H]1C=N2 | -13.6% (active)
Cc1ccc(OCCOCCOCCOc2ccc(C)n(O)c2=S)c(=S)n1O | 44.9% (inactive)
N#CSc1c[nH]c2ccc(/C=C/C(=O)/C=C(O)/C=C/c3ccc4[nH]cc(SC#N)c4c3)cc12 | 25.3% (inactive)
COc1cc(-c2nccc3[nH]c(-c4cccc5[nH]ccc45)nc23)cc(OC)c1OC | 26.8% (inactive)
CC1=C(Cl)C(=O)c2cc(C)ccc2C1=O | 100% (inactive)
Cc1c2cnccc2c(C)c2c1c1cc(CO)ccc1n2C | -46.1% (active)
Oc1c(CN2CCC(N3CCOCC3)CC2)cc(Cc2cc(CN3CCC(N4CCOCC4)CC3)c(O)c3ncccc23)c2cccnc12 | 40.8% (inactive)
C=C1C(=O)O[C@H]2[C@H]1CC/C(COC(=O)NCc1ccc(Cn3c(=O)sn(-c4ccc(I)cc4)c3=O)cc1)=C\CC[C@@]1(C)O[C@@H]21 | 94.8% (inactive)
CN1CCOCCN(C)Cc2ccc3ccc(cc3c2)CN(C)CCOCCN(C)Cc2ccc3ccc(cc3c2)C1 | 90.2% (inactive)
COC(=O)/C=C1/SC(=NCc2ccccc2)N(CCc2c[nH]c3ccccc23)C1=O | 87.2% (inactive)
CCNC(=O)N1CCc2c(Br)c3c(c(OC)c2C1Cc1ccc(OC)cc1)OCO3 (stereo not given) | 60.8% (inactive)
